# ChEMBL document CHEMBL3988442, “University of Dundee, Small-Polar-MMV Screening Library” (2021)
# About 960 (1.5%) of roughly 66,000 compounds showed an effect of 50% or more. The list comes from a sample in which strong results are over-represented; it also holds similar structures and randomly drawn compounds.
# Tested on: Trypanosoma brucei
# Test: Trypanosoma brucei 72 hour study
# Format: functional, organism-based
# Design: scale not given: in the data most compounds retested in dose-response had high values
smiles,measurement,setting,value
Cc1cc(C)n(-c2ccc(CNCc3ccc(C)o3)cn2)n1,Percent Effect,"30.3 µM, […]",8.783%
Cc1ccc(CNCc2ccc(-n3nc(C)cc3C)nc2)cc1,Percent Effect,"30 µM, 30.03 µM",-12.87%
CCn1cc(-c2c(C)c(C3CCOC(C)(C)C3)nc(N)c2C#N)cn1 (configuration not stated),Percent Effect,"30 µM, 30.03 µM",-13.96%
Cc1ccc(C(=O)N2CCC3(CC2)CCN(Cc2ccccn2)C3=O)o1.O=C(O)C(F)(F)F,Percent Effect,"30 µM, 30.03 µM",-16.24%
CCOCC(=O)N1CCOCC2(CCN(c3ncccn3)C2)C1.O=C(O)C(F)(F)F (configuration not stated),Percent Effect,"30.3 µM, […]",-43.52%
Cc1cc(NC(=O)N(CCO)Cc2ccsc2)no1,Percent Effect,"30.3 µM, […]",3.821%
Cc1nc(CN2CC[C@@H]3O[C@@H](C(=O)N4CCOCC4)C[C@@H]32)cs1.O=C(O)C(F)(F)F,Percent Effect,"30.3 µM, […]",-22.53%
CN(CCOc1cccc(S(C)(=O)=O)c1)c1ccccc1,Percent Effect,"30 µM, 30.03 µM",-2.31%
CCC(CNc1ncnc2oc(C)nc12)Cc1ccccc1 (configuration not stated),Percent Effect,"30.3 µM, […]",10.79%
CCCOc1ccccc1CCCNc1ncnc2oc(C)nc12,Percent Effect,"30.3 µM, […]",99.92%
CCCOc1ccc(Cl)cc1CNc1ncnc2oc(C)nc12,Percent Effect,"30.3 µM, […]",18.57%
CC(=O)N1CCN(Cc2ccsc2)CC2(CC(=O)N(C)C2)C1.O=C(O)C(F)(F)F (configuration not stated),Percent Effect,"30.3 µM, […]",-65.69%
O=C(c1cc(Cl)c[nH]c1=O)N1C[C@@H]2CC[C@H](C1)N(Cc1ccccc1)C2,Percent Effect,"30 µM, 30.03 µM",-61.83%
CC(=O)N1N=C(COc2ccc(Cl)cc2)OC1c1ccccc1 (configuration not stated),Percent Effect,"30 µM, 30.03 µM",-14.14%
CC(C)c1cc(NC(=O)Cn2cnc3ccccc3c2=O)[nH]n1,Percent Effect,"30 µM, 30.03 µM",1.416%
CC(C)c1cc(NC(=O)c2ccncc2)[nH]n1,Percent Effect,"30.3 µM, […]",16.87%
same,Percent Effect,"10 mM, 10 mM as filed; unlikely as a test dose",-12.06%
Cc1ccc(CC(=O)NCC(O)c2cc(Cl)cc(Cl)c2)cn1 (configuration not stated),Percent Effect,"30 µM, 30.03 µM",-24.81%
Cc1ccc(C(=O)Nc2cc(C(C)C)n[nH]2)cn1,Percent Effect,"30 µM, 30.03 µM",54.96%
CC(C)c1cc(NC(=O)c2ccc(C(=O)NC(C)(C)C)cc2)[nH]n1,Percent Effect,"30 µM, 30.03 µM",33.13%
CC(C)c1cc(NC(=O)c2ccc(NC3CC3)nc2)[nH]n1,Percent Effect,"30 µM, 30.03 µM",40.22%
CC(C)c1cc(NC(=O)c2ccc([S+]([O-])C(C)C)cc2)[nH]n1 (configuration not stated),Percent Effect,"30.3 µM, […]",80.42%
same,Percent Effect,"10 mM, 10 mM as filed; unlikely as a test dose",77.43%
Cc1ccc(CC(=O)Nc2cc(C(C)C)n[nH]2)cn1,Percent Effect,"30.3 µM, […]",101.5%
same,Percent Effect,"10 mM, 10 mM as filed; unlikely as a test dose",101.9%
CC(C)c1cc(NC(=O)c2cccnc2)[nH]n1,Percent Effect,"30.3 µM, […]",11.06%
same,Percent Effect,"10 mM, 10 mM as filed; unlikely as a test dose",-25.28%
NCc1cnn(-c2ccccc2C(=O)NCc2ccccn2)c1,Percent Effect,"30.3 µM, […]",5.478%
O=C(O)C(F)(F)F.O=C1CC2(CCN(Cc3ccco3)C2)CN1c1ccc2c(c1)OCO2 (configuration not stated),Percent Effect,"30 µM, 30.03 µM",43.65%
CN(C)C(=O)CN1C(=O)CCC12CCN(Cc1cccn1C)CC2.O=C(O)C(F)(F)F,Percent Effect,"30.3 µM, […]",-2.653%
COc1ccc([C@@H]2CN(C(=O)CS(C)(=O)=O)C[C@H]2NC(C)=O)cc1,Percent Effect,"30 µM, 30.03 µM",-86.91%
COc1ccc([C@@H]2CN(C(=O)CCC(F)(F)F)C[C@H]2NC(C)=O)cc1,Percent Effect,"30 µM, 30.03 µM",98.96%
CCOCC(=O)N1C[C@@H](NC(C)=O)[C@H](c2ccc(OC)cc2)C1,Percent Effect,"30 µM, 30.03 µM",-1.358%
COc1cccc(CN2CCCC3(CCN(C(=O)c4ccco4)C3)C2)c1 (configuration not stated),Percent Effect,"30.3 µM, […]",7.427%
Cc1cc(C)n(C2CN(CC(=O)N(C)Cc3cnn(C)c3)C2)n1,Percent Effect,"30 µM, 30.03 µM",17.09%
Cc1cc(C)n(C2CN(CC(=O)N(C)Cc3ccsc3)C2)n1,Percent Effect,"30 µM, 30.03 µM",62.05%
COc1cccc(CN(C)C(=O)CN2CC(n3nc(C)cc3C)C2)c1,Percent Effect,"30 µM, 30.03 µM",1.154%
O=C(O)C(F)(F)F.O=C([C@H]1C[C@H]2OCC[C@H]2N(Cc2ccc(F)cc2)C1)N1CCCCO1,Percent Effect,"30.3 µM, […]",-288.9%
Cc1ccc(CNC(=O)NCc2nccn2C)c(OC(C)(C)C)c1,Percent Effect,"30 µM, 30.03 µM",-10.65%
Cc1ccc(CNCc2nccn2C)c(OC(C)(C)C)c1,Percent Effect,"30 µM, 30.03 µM",-9.651%
CCn1ccnc1CNCc1ccc(C)cc1OC(C)(C)C,Percent Effect,"30 µM, 30.03 µM",59.89%
Cl.c1nc(N2CCOCC2)ncc1-c1cncn1CCCN1CCCCC1,Percent Effect,"30.3 µM, […]",-26.24%
CCn1cc(NC(=O)NCC(O)COc2ccccc2)cn1 (configuration not stated),Percent Effect,10 µM,2.207%
CN1CCCCC1c1ncc2c(n1)CCN(Cc1ccc(Cl)c(F)c1)C2 (configuration not stated),Percent Effect,"30.3 µM, […]",88.41%
CN1CCCCC1c1ncc2c(n1)CCN(CCCc1ccccc1)C2 (configuration not stated),Percent Effect,"30.3 µM, […]",98.5%
Cc1ncc2c(n1)CN(CCCc1ccccc1)CC2,Percent Effect,"30.3 µM, […]",13.17%
same,Percent Effect,"10 mM, 10 mM as filed; unlikely as a test dose",-28.02%
COc1ccc(CN2CCc3nc(C4CCCCN4C)ncc3C2)cc1 (configuration not stated),Percent Effect,"30 µM, 30.03 µM",-5.648%
CN1CCCCC1c1ncc2c(n1)CCN(Cc1ccccc1Cl)C2 (configuration not stated),Percent Effect,"30 µM, 30.03 µM",-6.551%
CN1CCCCC1c1ncc2c(n1)CCN(Cc1ccc(F)cc1)C2 (configuration not stated),Percent Effect,"30.3 µM, […]",42.96%
O=C(C1CCOCC1)N1C[C@H]2CCC[C@@]2(COc2ccccn2)C1.O=C(O)C(F)(F)F,Percent Effect,"30 µM, 30.03 µM",15.32%
Cl.Cn1nc(C2CCCN(Cc3cc(F)cc(F)c3)C2)c2nccnc21 (configuration not stated),Percent Effect,"30.3 µM, […]",30.77%
